Screening data from PubChem.
FLuc modulator: firefly luciferase modulation, counter-screen for miR-21 project; P08659; purified FLuc, Km substrates, luminescence inhibition; Potency, µM (top dose mostly 57.5 µM), inactives show at the top dose activity change, negative = inhibition, most hits filed as inhibitors; 360,000 compounds, 6.9% hits; AID 588342;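 note: plate controls were vehicle for no effect and reference inhibitor for full effect; nearly all actives have a fitted effect of over 55% in size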
Target sequence (P08659 whole entry, looked up): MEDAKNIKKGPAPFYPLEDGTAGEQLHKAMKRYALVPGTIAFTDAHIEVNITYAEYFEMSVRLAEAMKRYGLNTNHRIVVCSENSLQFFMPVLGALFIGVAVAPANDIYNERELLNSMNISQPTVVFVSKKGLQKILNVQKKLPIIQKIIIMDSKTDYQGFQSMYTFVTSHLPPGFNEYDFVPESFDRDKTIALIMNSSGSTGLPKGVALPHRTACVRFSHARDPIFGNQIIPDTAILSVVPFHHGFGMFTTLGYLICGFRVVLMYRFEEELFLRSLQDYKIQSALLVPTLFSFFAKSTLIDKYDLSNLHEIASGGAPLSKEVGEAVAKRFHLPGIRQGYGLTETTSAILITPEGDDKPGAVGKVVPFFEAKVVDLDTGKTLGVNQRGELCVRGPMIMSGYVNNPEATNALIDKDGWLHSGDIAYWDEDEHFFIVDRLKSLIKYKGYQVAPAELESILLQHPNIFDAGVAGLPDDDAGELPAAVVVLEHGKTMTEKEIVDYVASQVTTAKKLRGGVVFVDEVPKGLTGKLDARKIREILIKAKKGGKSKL
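Purified P. pyralis luciferase (10nM final) with 10uM D-luciferin and 10uM ATP (Km levels) in 50mM Tris acetate pH 7.5, 10mM Mg acetate, 0.01% Tween-20, 0.05% BSA; qHTS 6-point titration, ~60 µM downward; luminescence read.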
SMN2 splice enh: enhancers of SMN2 splice variant expression. HEK293 SMN2-luciferase splicing reporter, luminescence, 30-36 h. Potency, µM (titrated, usually from 46.1 µM), inactives show top-dose activity change, positive = activation, most hits filed as activators. 210,000 compounds, 2.8% hits. AID 1458; note: % of control where 0% means no effect; nearly all actives have a fitted effect of over 55% in size
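HEK293 cells carry an SMN2 […]–luciferase reporter in which exon 7 inclusion puts luciferase in frame. Cells were plated 10-12 h before compound addition, then incubated 30-36 h at 37C. ONE-Glo luminescence was read; sodium butyrate at 4.5 mM final served as control.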
NPC1 prom act: activators of NPC1 promoter; Potency, µM (series often up to 9.22 µM), inactives show top-dose activation, actives largely listed as activators; 320,000 compounds, 2.4% hits; AID 485313; Huh7 NPC1 promoter luciferase reporter, 24 h; note: % of control where 0% means no effect; nearly all actives have a fitted effect of over 60% in size
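Compounds in DMSO were transferred onto Huh7 NPC1-luciferase reporter cells pre-incubated 2 h; after 24 h at 37 °C, Amplite reagent was dispensed and luminescence recorded 10 min later.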
ELG1 genotox: induces genotoxicity in HEK293T cells with luciferase-tagged ELG1. Potency, µM (highest dose often 46 µM), for inactives: at the highest dose activity change, positive = activation, most hits filed as activators. AID 504466. HEK293T ELG1-luciferase reporter, luminescence, 16 h. 330,000 compounds, 1.3% hits; note: % of control where 0% means no effect; nearly all actives have a fitted effect of over 60% in size
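HEK293T cells expressing luciferase-tagged ELG1 were treated with compound or DMSO for 16 hr at 37°C. Luciferase activity was then read after 30 min with ONE-Glo at room temperature; rising signal flags genetic stress.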
Rab9 prom act: activates the Rab9 promoter. Potency, µM (titrated, usually from 9.22 µM), for the others: at the top dose activation, negative = inhibition, most hits filed as activators. 320,000 compounds, 2.8% hits. Huh7 Rab9 promoter-luciferase reporter, luminescence, 24 h; note: % of control where 0% means no effect; nearly all actives have a fitted effect of over 60% in size
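Luciferase signal after 10 min detection reagent at ambient indicates Rab9 promoter upregulation; stably transfected Huh7 cells were treated 24 h with compound in DMSO at 37 °C, 5% CO2.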
Luc counter: Kinase-Glo luciferase inhibition (counter-screen); Q27757; Kinase-Glo luciferase, ATP luminescence, 8 min; Potency, µM (series often up to 38.3 µM), without a hit: at the top dose activity change, negative = inhibition, hits mostly inhibitors; 200,000 compounds, 0.28% hits; AID 1379; note: % is set by controls: 0 for no effect and ±100 for the full control effect; nearly all actives have a fitted effect of over 60% in size
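Luminescence was the read-out, taken after 8-minute incubation at ambient temperature. Luciferase turned over luciferin with 10 uM ATP in imidazole pH 7.2 buffer containing KCl, MgCl2, Tween 20 and BSA.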
* marks the source's active call; other numbers are inactive results; ? = inconclusive; / = no result given. Only some compounds are listed: those with a hit (about 7.5% of all), similar ones and a draw of the others. Calls come from the whole dose curve; as a rule, active = well fitted curve in the direction sought with a large enough effect; inconclusive = small, poorly fitted or top-dose-only effect, or another doubt; inactive = no such curve, though single readings can be large; an effect the other way counts as inactive or inconclusive. Potency is the fitted concentration of half-maximal effect.

SMILES | FLuc modulator | SMN2 splice enh | NPC1 prom act | ELG1 genotox | Rab9 prom act | Luc counter
N#CCCN(Cc1ccccc1)C(=O)c1cccs1 | 0% | / | 1% | -3% | 7% | /
Cc1ccc(NC(=O)CSCC(=O)N2CCCc3ccccc32)cc1 | -19% | / | -2% | 3% | 1% | /
CC(C)CNC(=O)c1cccc(NC(=O)CSc2ccc(Cl)cc2)c1 | ? | -3% | -1% | -7% | -1% | 1%
Cc1c(/C=N/O)sc2ccccc12 | ? | / | -4% | 1% | -1% | /
O=C(N/N=C/c1ccc(-c2ccc(Cl)c(C(=O)O)c2)o1)c1cc2c(ccc3ccccc32)o1 | 21µM* | / | 13% | 5% | 1% | /
C[C@@H](C(=O)N[C@@H](CO)Cc1ccccc1)[C@H]1C[C@]1(C)[C@H](NC(=O)OCc1ccccc1)c1ccccc1 | / | -18% | / | / | / | -2%
COc1cc(N/N=C(\C)c2ccc(N)cc2)nc(-c2ccccc2)n1 | 15µM* | 9% | 7% | -5% | 28% | -3%
CSc1nncn1/N=C/c1ccc([N+](=O)[O-])cc1 | -3% | 8% | -6% | 0% | -4% | 1%
O=C(COC(=O)C12CC3CC(CC(O)(C3)C1)C2)Nc1ccc(Br)cc1F | / | / | ? | ? | 3.5µM* | /
CC(C)(C)C1CCC(=NOC(=O)c2ccc(F)cc2)CC1 (stereo not drawn) | 19µM* | 1% | -7% | 0% | 3% | -2%
COc1ccc(CC(=O)n2nc(-c3ccc(Cl)cc3)nc2NCc2ccco2)cc1 | -2% | ? | ? | 14% | 3.2µM* | -5%
CCc1ccc2c(c1)c1nc(C)sc1n2CC | 19µM* | -12% | -6% | 5% | 3% | 2%
COCCN(CCOC)C(=O)c1ccc(CSc2nc3ccccc3s2)cc1 | 17µM* | / | 27% | 12% | 17% | /
CCOc1ccc(CNC(=O)c2ccc3c(c2)nc2n3CCCCC2)cc1 | 12µM* | / | / | / | / | /
COC(=O)c1ccc(OCc2cc(=O)n3ccsc3n2)cc1 | ? | 14µM* | ? | 25% | ? | -17%
CC(C)C(NC(=O)c1ccc(Cl)cc1)C(=O)NCC1CCCO1 (stereo not drawn) | -1% | / | -1% | -1% | 2% | /
CCOc1ccc(Nc2ncnc3c2cnn3-c2ccc(F)cc2)cc1 | 6% | / | / | / | / | /
Cc1cccc(OCC(=O)O/N=C(\N)c2ccccn2)c1C | 9.5µM* | ? | ? | ? | ? | -4%
Cc1nc2c(-c3ccccc3)c(C)[nH]n2c(=O)c1Cc1ccc(C(C)C)cc1 | -1% | -1% | / | / | / | /
Cc1ccc(N=c2oc3cc(O)ccc3cc2C(N)=O)cc1 | 19µM* | / | ? | -2% | 4.5µM* | /
Cc1ccc(NC(=O)c2c(C)nc3ccccn23)cc1C | 8.5µM* | 13µM* | 3.2µM* | -1% | 1.8µM* | -3%
COc1ccc(/C=C2\SC(=S)N(CC(=O)OCC(=O)Nc3ccc(C)cc3Cl)C2=O)cc1 | 12µM* | / | 4% | 3% | 22% | /
O=C(Nc1cccc(F)c1)Nc1cnccn1 | -9% | / | 6% | 2% | 23% | /
O=c1oc(Cc2ccccc2)nc2ccccc12 | ? | / | 4% | 9% | 17% | /
COc1ccc(C2CC(=O)c3sc(NC(C)=O)nc3C2)cc1 (stereo not drawn) | 27µM* | -13% | 26% | ? | 24% | 11%
SMILES | FLuc modulator | SMN2 splice enh | NPC1 prom act | ELG1 genotox | Rab9 prom act | Luc counter
Cc1ccc(N(C)C)cc1 | / | -8% | / | / | / | /
CCOC(=O)c1ccc(NC(=O)CSc2nnc(CNC(=O)c3ccc(OC)cc3)n2CC)cc1 | 15µM* | 8% | / | / | / | /
CCNC(=S)N/N=C/c1cccc(OCc2c(F)cccc2Cl)c1 | 17µM* | -53% | 3% | -4% | -7% | -10%
C/C(=N\NC(=O)c1c[nH]c2ccccc12)c1ccco1 | 12µM* | 14µM* | 5.6µM* | 7.9µM* | 4µM* | -27%
COc1ccc2c(Cl)c(C(=O)NC3CCS(=O)(=O)C3)sc2c1 (stereo not drawn) | -17% | 2% | ? | 15% | 26% | 2%
COc1cccc(-c2nc(-c3ccc(-c4ccccc4)nc3OC)no2)c1 | 2.4µM* | 1% | / | / | / | /
COc1cccc(/C=C2\C(=O)C(=O)c3ccccc32)c1 | 21µM* | 16% | -2% | 4% | -3% | 0%
O=C(Nc1ncc2c(n1)-c1ccccc1CC2)c1ccccc1 | ? | 3% | 23% | 2% | 11% | 1%
CCc1ccc(OCC(=O)NCc2ccco2)c(Br)c1 | 9.5µM* | 3% | ? | ? | ? | 0%
COc1ccc(/C(C)=N/Nc2ccc(F)cc2F)c(O)c1 | 11µM* | ? | 10% | ? | ? | -1%
O=C(NC(=S)Nc1nc(-c2ccccc2)cs1)c1ccco1 | ? | -5% | 5% | -3% | -1% | 2%
c1ccc(-c2nc3ccccc3o2)nc1 | ? | ? | ? | ? | ? | -21%
O=C(O)c1cccc(COc2ccccc2Cl)c1 | 0.15µM* | 0.032µM* | ? | / | 0.89µM* | ?
CCOC(=O)c1ccc(NC(=O)CC2Nc3ccccc3NC2=O)cc1 (stereo not drawn) | 5% | -16% | / | / | / | /
O=C(CCC(=O)Nc1ccccc1)N/N=C/c1ccncc1 | 12µM* | -11% | 8% | -2% | 8% | 0%
C[n+]1c(/C=C/c2ccc(O)cc2)ccc2ccccc21 | 13µM* | / | -7% | 3% | -2% | /
COc1ccc(NC(=O)NNC(=O)c2ccccc2-n2cccc2)cc1OC | -3% | -6% | -1% | 0% | -1% | 0%
C/C(=N\NC(=O)C1COc2ccccc2O1)c1ccccn1 (stereo not drawn) | -11% | -76% | -12% | 12µM* | -25% | -2%
COc1ccc(Nc2nnc(SCC(=O)N3CCCC3)s2)cc1 | 17µM* | 8% | 11% | 0% | 1% | -10%
O=S(=O)(O)c1ccc(N=NNc2ccc(Br)cc2)cc1 | 9.5µM* | / | 8% | 1% | -2% | /
CC(=O)Nc1ccc(NC(=S)Nc2ccccc2)cc1 | -5% | -7% | 2% | 0% | 2% | 2%
CCn1c(NC(=O)c2ccc(F)cc2)c2ccccc2nc1=O | 5% | -1% | -5% | 0% | 0% | 2%
CCCc1nn(C)c(C(=O)Nc2cccc(CC)c2)c1Cl | 17µM* | ? | ? | 5% | ? | -4%
COc1ccccc1OCCSc1nc2ccccc2n1CCC(=O)O | 27µM* | / | 1% | 6% | -2% | /
COc1ccc(C/C(C)=N\NC(=O)c2c[nH]c3ccccc23)cc1OC | -18% | / | -1% | 4% | 3% | /
COC(=O)/C=C(\C)N=Nc1c(O)[nH]c2ccccc12 | 24µM* | / | 2% | 3% | 0% | /
COc1cc(OC)cc(C(=O)Nc2ccc(N3CCOCC3)cc2N2CCOCC2)c1 | 0% | / | 0% | 0% | -3% | /
CCc1ccc(NC(=O)CCC(=O)c2ccccc2)cc1 | 13µM* | / | 0% | 3% | -6% | /
